Source: the supplement of paper PMC6555819

Assays:
Test in all cases: PBM binding z-score (relative to random genomic background probes); higher = stronger binding; sequences stand for … in GC…GCGATTGACAGCGTAGAATGAAGG
[1] = system: FXR:RXRa (NR concentration 270 nM, RXRa partner concentration 90 nM)
In short: (§1)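 Scanned fluorescence from custom Agilent 4×180K protein-binding microarrays was regression-normalized. Binding z-scores use random background probes as reference. Ligand-free nuclear receptor dimers were incubated on the arrays for 1 h and detected with antibodies against each partner (one per run).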

[2] = system: LXRa:RXRa (NR concentration 270 nM, RXRa partner concentration 90 nM)
In short: as §1

[3] = system: LXRa homodimer (NR concentration 270 nM)
In short: as §1

[4] = system: LXRb:RXRa (NR concentration 270 nM, RXRa partner concentration 90 nM)
In short: as §1

[5] = system: LXRb homodimer (NR concentration 270 nM)
In short: as §1

[6] = system: PPARa:RXRa (NR concentration 270 nM, RXRa partner concentration 90 nM)
In short: as §1

[7] = system: PPARg:RXRa (NR concentration 180 nM, RXRa partner concentration 90 nM)
In short: as §1

[8] = system: PPARg:RXRa 270nM:90nM, anti-RXR (NR concentration 270 nM, RXRa partner concentration 90 nM)
In short: as §1

[9] = system: PPARg:RXRa 30nM:10nM, anti-RXR (NR concentration 30 nM, RXRa partner concentration 10 nM)
In short: as §1

[10] = system: PPARg:RXRa 90nM:30nM, anti-RXR (NR concentration 90 nM, RXRa partner concentration 30 nM)
In short: as §1

[11] = system: PPARg:RXRa DBDmut IVT, anti-RXR (DBD mutation: RXRa K156A/R161A, NR concentration 270 nM, RXRa partner concentration 90 nM)
In short: as §1

[12] = system: PPARg:RXRa IVT, anti-PPARg (NR concentration 270 nM, RXRa partner concentration 90 nM)
In short: as §1

[13] = system: PPARg DBDmut:RXRa IVT, anti-PPARg (DBD mutation: PPARg1 K132A/R137A, NR concentration 270 nM, RXRa partner concentration 90 nM)
In short: as §1

[14] = system: PPARg DBDmut IVT, anti-PPARg (DBD mutation: PPARg1 K132A/R137A, NR concentration 270 nM)
In short: as §1

[15] = system: PPARg homodimer (NR concentration 180 nM)
In short: as §1

[16] = system: PXR:RXRa (NR concentration 270 nM, RXRa partner concentration 90 nM)
In short: as §1

[17] = system: PXR homodimer (NR concentration 270 nM)
In short: as §1

[18] = system: RARa:RXR (NR concentration 270 nM, RXRa partner concentration 90 nM)
In short: as §1

[19] = system: RARa homodimer (NR concentration 270 nM)
In short: as §1

[20] = system: RARb:RXRa (NR concentration 270 nM, RXRa partner concentration 90 nM)
In short: as §1

| Sequence | PBM binding z-score [1] | PBM binding z-score [2] | PBM binding z-score [3] | PBM binding z-score [4] | PBM binding z-score [5] | PBM binding z-score [6] | PBM binding z-score [7] | PBM binding z-score [8] | PBM binding z-score [9] | PBM binding z-score [10] | PBM binding z-score [11] | PBM binding z-score [12] | PBM binding z-score [13] | PBM binding z-score [14] | PBM binding z-score [15] | PBM binding z-score [16] | PBM binding z-score [17] | PBM binding z-score [18] | PBM binding z-score [19] | PBM binding z-score [20] |
| --- | --- | --- | --- | --- | --- | --- | --- | --- | --- | --- | --- | --- | --- | --- | --- | --- | --- | --- | --- | --- |
| ACTAGCAGGCCAAGAGTCACTCAAGATTAGTCCG | 0.0217 | -0.0111 | -0.373 | -0.29 | -0.882 | 1.46 | 2.56 | 4.08 | 2.06 | 3.48 | 0.813 | 0.847 | -0.175 | -0.385 | 0.631 | -0.105 | -0.185 | 0.354 | -0.112 | – |
| TTACCGAGGTGAAAGGTCGTTGATGCACGCCTTG | 3.99 | 3.64 | 0.332 | 3.53 | -0.52 | 5.85 | 9.29 | 8.26 | 7.84 | 9.2 | 3.24 | 5.19 | 0.609 | 0.681 | 2.03 | 4.58 | 0.0493 | 6.71 | -0.0852 | 3.11 |
| TAGCCTAGGTCATTTGGCCAGTATAGTACGCATC | 4.44 | 3.74 | 1.16 | 2.71 | 1.07 | 3.48 | 2.06 | 2.03 | 0.424 | 1.5 | 1.38 | 2.47 | 0.221 | 0.0367 | 0.566 | 1.61 | -0.0591 | 2.08 | -0.227 | 3.67 |
| CAAACTAGGTCACGAAAGGTCAAAGCCGAATGAC | 7.72 | 8.31 | 8.03 | 7.21 | 2.38 | 6.89 | 10.6 | 8.43 | 7.38 | 8.99 | 8.59 | 8.71 | 2.62 | 1.68 | 7.54 | 6.89 | 3.03 | 7.57 | 4.36 | 5.74 |
| AATACAGGGTCCTCGTAGGCCAGAGTACGCACAG | -0.0498 | -0.32 | -0.268 | -0.362 | -0.321 | 0.0293 | 0.721 | -0.0515 | -0.317 | -0.0938 | -0.234 | 0.716 | -0.242 | 0.0325 | -0.0615 | -0.282 | -0.0675 | -0.118 | -0.348 | 0.268 |
| GCTTACGGGTCAAAGGTTACAGCATGAATAGAAT | 8.04 | 5.9 | 0.488 | 6.05 | 0.89 | 7.24 | 12 | 9.99 | 10 | 11.5 | 5.26 | 6.43 | 2.32 | 2.26 | 5.3 | 6.45 | 0.418 | 8.5 | 1.16 | 4.7 |
| GATACACGGTCAAGGCCAGAGTACGCGTATTGAT | 0.0472 | 0.275 | -0.18 | -0.406 | -0.667 | -0.0579 | 0.695 | -0.00524 | -0.0944 | -0.0776 | 0.208 | 0.594 | -0.0876 | -0.79 | -0.507 | 0.00631 | -0.314 | -0.159 | -0.63 | 2.67 |
| CGTCCAAGGTCATAGGAGGTCATTGAAGACAGAT | 7.83 | 7.82 | 7.86 | 6.99 | 1.61 | 5.94 | 5.65 | 5.98 | 2.75 | 4.71 | 3.6 | 4.68 | 0.258 | 0.325 | 4.58 | 7.17 | 10 | 6.52 | 2.32 | 5.47 |
| CCTACTGGGCCATTCAGAGGACATTGATCATATG | -0.067 | -0.34 | 0.339 | -0.405 | -0.12 | 0.0535 | 0.784 | 0.44 | -0.132 | -0.17 | 4.5 | 3.41 | 0.559 | -0.35 | -0.295 | -0.327 | 0.096 | -0.457 | -0.467 | – |
| ATCGAAAGGTCGAAAGTGAGTATACCCACCCGAA | 3.56 | 3.24 | 0.172 | 2.67 | 0.816 | 3.74 | 2.17 | 2.5 | 1.05 | 2.05 | -0.0216 | 1.35 | 1.11 | 0.905 | 0.0924 | 2.02 | 0.265 | 2.62 | 0.478 | 3.19 |
| ACTAGGTGGTCAGCTGAGGTCACACACAATTCGG | 3.12 | 3.37 | 2.31 | 3.52 | -0.173 | 3.87 | 2.43 | 2.63 | 0.956 | 2.14 | 1.21 | 3.02 | 0.296 | 0.306 | 1.93 | 5.62 | 1.01 | 4.73 | 0.58 | 3.78 |
| CGTCCAAGGTCAACAGGTCAGTGAAAGCGACGTG | 7.08 | 5.58 | 1.56 | 4.45 | 0.945 | 5.84 | 5.65 | 6.07 | 2.82 | 4.88 | 3.88 | 4.5 | 0.0184 | 0.0079 | 5.41 | 4.98 | 1.28 | 5.92 | 1.34 | – |
| TCTAGTTGGTCGCGGAGGTCACACACGACGGGTA | 2.99 | 3.17 | 2.21 | 2.94 | 0.671 | 3.61 | 2.02 | 3.04 | 2.94 | 2.83 | 1.54 | 2.37 | 0.402 | 0.328 | 2.9 | 4.16 | 1.42 | 4.39 | 1.29 | 3.38 |
| CCTGGCAGGCCAGGGTCACTCAAGCATTTCGCTT | 2.34 | 2.07 | -0.539 | 2.18 | -1.2 | 3.35 | 0.292 | 1.27 | -0.621 | 0.206 | -0.558 | 0.531 | -1.01 | -1.58 | 0.712 | 3.01 | -0.393 | 3.1 | -0.89 | 2.91 |
| CCTACTGGGCCATCAGGTGATTGATATCAACGTT | -0.454 | -0.704 | -0.341 | -0.438 | -0.864 | 0.426 | 1.29 | 1.63 | 0.102 | 1.27 | 3.79 | 4.34 | 0.38 | -0.0432 | -0.3 | -0.668 | -0.342 | -0.448 | -0.0417 | 0.0448 |
| CGAACTAGGTAAAGGACAGTGAATCTCCGCACGC | -0.281 | -0.379 | -0.301 | -0.788 | -0.59 | 1.32 | 1.51 | 1.3 | -0.0812 | 0.891 | 5.6 | 4.4 | 0.46 | -0.605 | 0.363 | -0.407 | -0.167 | -0.453 | -0.188 | 1.21 |
| CCTCGGAGGACAACAGGATGTCAGAGCTGCCAGA | -0.208 | -0.272 | -0.316 | -0.845 | -1.16 | -0.631 | 0.183 | -1.12 | -0.754 | -1.23 | 0.0272 | -0.669 | -0.339 | -1.74 | -0.00372 | -0.729 | -0.378 | -0.712 | -0.0154 | 1.13 |
